# Laboratory results reported in PubChem BioAssay (Tox21).
# Records with an inconclusive call do not appear. A call without a number means that no potency is given here. A number with no mark means an inactive call. Active and inactive are the calls of the source. Unless noted, the call rests on the fitted dose curve.
# Tests used:
# [1] = qHTS assay to identify small molecule agonists of the vitamin D receptor (VDR) signaling pathway - cell viability counter screen (AID 743224; active means well fitted curve in the direction sought with a large enough effect in the repeat runs; an effect the other way counts as inactive or inconclusive; further: nearly all actives have a fitted effect of over 50% in size); conditions: VDR-bla HEK293T viability, CellTiter-Glo luminescence, 16 h; series mostly up to 62.6 µM
# Summary of the method: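 In parallel with the bla FRET readout, cytotoxicity toward VDR-bla cells after 16 h compound exposure was assessed by CellTiter-Glo, with luminescence recorded after a 30 min room-temperature incubation.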
# [2] = qHTS assay to identify small molecule agonists of the NFkB signaling pathway (AID 1159509; active means well fitted curve in the direction sought with a large enough effect in the signal ratio in the repeat runs, not every such curve was filed as active; the % refers to the signal ratio); conditions: NFkB-bla ME-180 cells, beta-lactamase FRET ratio, 5 h; series mostly up to 61 µM
# Summary of the method: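 Pathway activation was measured in ME-180 cells stably expressing beta-lactamase under NF-kB response element control. Substrate cleavage was read as the 460/530 nm emission shift after 5 hr compound incubation.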
# [3] = qHTS assay to identify small molecule agonists of the NFkB signaling pathway - cell viability counter screen (AID 1159515); conditions: NFkB-bla ME-180 viability, CellTiter-Glo luminescence, 5 h; series mostly up to 61 µM; further: nearly all actives have a fitted effect of over 55% in size
# Summary of the method: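 Plate 2,000 NFkB-bla ME-180 cells/well; incubate overnight. Add compounds, 5 hr at 37 C. Add FRET substrate, 1.5 hr RT. Add CellTiter-Glo, 30 min RT; read luminescence.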
# [4] = qHTS assay to identify small molecule agonists of the endoplasmic reticulum stress response signaling pathway (AID 1159516; active means well fitted activation curve with a large enough effect in the signal ratio in the repeat runs, not every such curve was filed as active; the % refers to the signal ratio); conditions: ESRE-bla HeLa, ER stress beta-lactamase reporter, 5 h; series mostly up to 61 µM
# Summary of the method: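 Beta-lactamase expression from the ER stress response element in HeLa reporter cells is quantified with the LiveBLAzer B/G FRET substrate, read at 405 nm excitation after 2 hr at room temperature, following 5 hr compound treatment at 37 C.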
# [5] = qHTS assay to identify small molecule agonists of the endoplasmic reticulum stress response signaling pathway - cell viability counter screen (AID 1159517); conditions: ESRE-bla HeLa viability, CellTiter-Glo luminescence, 5 h; series mostly up to 61 µM; further: nearly all actives have a fitted effect of over 50% in size
# Summary of the method: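 ESRE-bla HeLa cells (1,500/well) were plated overnight at 37 C and exposed to compounds for 5 hr. After the 2 hr beta-lactamase substrate read, CellTiter-Glo went into the same wells, and luminescence was read after 30 min at room temperature.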
# [6] = qHTS assay to identify small molecule agonists of the AP-1 signaling pathway - cell viability counter screen (AID 1159525); conditions: ME-180 AP-1-bla cells viability, ATP luminescence, 5 h; series mostly up to 76.8 µM; further: nearly all actives have a fitted effect of over 55% in size
# Summary of the method: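 Intracellular ATP by Cell Titer Glo luminescence (30 min, RT) in the same ME-180 AP-1-bla wells after the 5 h compound exposure at 37 °C. Normalised to tetra n-octyl ammonium bromide and DMSO controls.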
# [7] = qHTS assay to identify small molecule agonists of the AP-1 signaling pathway (AID 1159526); conditions: ME-180 (cervical carcinoma) AP-1-bla reporter, beta-lactamase FRET ratio, 5 h; series mostly up to 76.8 µM
# [8] = qHTS assay to identify small molecule antagonists of the vitamin D receptor (VDR) signaling pathway - cell viability counter screen (AID 743225; active means well fitted curve in the direction sought with a large enough effect in the repeat runs; an effect the other way counts as inactive or inconclusive; further: nearly all actives have a fitted effect of over 50% in size); conditions: VDR-bla HEK293T viability, CellTiter-Glo luminescence, 16 h; series mostly up to 61 µM
# Summary of the method: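 Cytotoxicity toward the VDR-bla HEK 293T line was scored by ATP-based CellTiter-Glo luminescence, read in the wells already used for the beta-lactamase readout after 16 h compound treatment under 3 nM 1-alpha,25-dihydroxyvitamin D3 stimulation.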
# [9] = target: Nuclear receptor ROR-gamma (Homo sapiens) (UniProt P51449); assay: qHTS assay to identify small molecule antagonists of the retinoid-related orphan receptor gamma (ROR-gamma) signaling pathway (AID 1159521; active means well fitted curve in the direction sought with a large enough effect in the repeat runs; an effect the other way counts as inactive or inconclusive; further: nearly all actives have a fitted effect of over 50% in size; further: potency means the concentration at half of the fitted maximal effect;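 on activity change, negative = inhibition: CHO cells with doxycycline inducible ROR-gamma driving an RORE luciferase reporter; top concentration of the series differs between compounds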); conditions: Tet-on RORgamma CHO cells, RORE-luciferase, 16 h; series mostly up to 92.4 µM
# Summary of the method: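 Readout: ONE-Glo luciferase luminescence, 30 min at room temperature. System: Tet-on RORγ CHO, RORE-LUC. Sequence: compound 2 h, doxycycline 1 uM final, 16 h at 37 C.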
# [10] = qHTS assay to identify small molecule antagonists of the retinoid-related orphan receptor gamma (ROR-gamma) signaling pathway - cell viability counter screen (AID 1159520; active means well fitted curve in the direction sought with a large enough effect in the repeat runs; an effect the other way counts as inactive or inconclusive; further: nearly all actives have a fitted effect of over 50% in size); conditions: Tet-on RORgamma CHO cells viability, ATP luminescence, 16 h; series mostly up to 92.4 µM
# Summary of the method: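 Cytotoxicity was read from cellular ATP (CellTiter-Glo luminescence) after 16 hr at 37 C with 1 uM doxycycline induction. The inducer was added 2 hr after compound transfer to Tet-on ROR gamma CHO cells.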
compound,measurement,setting,value
CCCOCCC,Potency,[1],inactive
same,outcome,[2],inactive
same,outcome,[3],inactive
same,outcome,[4],inactive
same,outcome,[5],inactive
same,outcome,[6],inactive
same,Potency,[7],inactive
CCN(CC)C(=O)N(CC)CC,Potency,[1],inactive
same,Potency,[8],inactive
same,outcome,[2],inactive
same,outcome,[3],inactive
same,outcome,[4],inactive
same,outcome,[5],inactive
same,outcome,[6],inactive
same,Potency,[7],inactive
CC1(C)O[C@@H]2C[C@H]3[C@@H]4CCC5=CC(=O)CC[C@]5(C)[C@@]4(F)[C@@H](O)C[C@]3(C)[C@]2(C(=O)CCl)O1,Potency,[1],inactive
same,outcome,[2],inactive
same,outcome,[3],inactive
same,outcome,[4],inactive
same,outcome,[5],inactive
same,Potency,[9],13.3 µM (active)
same,outcome,[6],inactive
CC(=O)O[C@H]1CC[C@@]2(C)C(=CC[C@@H]3[C@@H]2CC[C@]2(C)C(C(C)=O)=CC[C@@H]32)C1,Potency,[1],inactive
same,Potency,[8],inactive
same,outcome,[2],inactive
same,outcome,[3],inactive
same,outcome,[4],inactive
same,outcome,[5],inactive
same,outcome,[6],inactive
same,Potency,[7],inactive
CC(C)(C)C1CCCCC1=O (configuration not stated),Potency,[1],inactive
same,Potency,[8],inactive
same,outcome,[2],inactive
same,outcome,[3],inactive
same,outcome,[4],inactive
same,outcome,[5],inactive
same,outcome,[6],inactive
same,Potency,[7],inactive
CC(C)=CCCC(C)CCOC=O (configuration not stated),Potency,[8],inactive
same,outcome,[2],inactive
same,outcome,[3],inactive
same,outcome,[4],inactive
same,outcome,[5],inactive
same,Potency,[9],inactive
same,outcome,[6],inactive
CC/C=C\CCOC(=O)C(C)C,Potency,[8],inactive
same,outcome,[2],inactive
same,outcome,[3],inactive
same,outcome,[4],inactive
same,outcome,[5],inactive
same,Potency,[10],inactive
same,outcome,[6],inactive
same,Potency,[7],inactive
CCN(CCCc1ccccc1)CCCc1ccccc1,Potency,[1],inactive
same,Potency,[8],inactive
same,outcome,[2],inactive
same,outcome,[3],inactive
same,outcome,[4],inactive
same,outcome,[5],inactive
same,Potency,[9],inactive
same,outcome,[6],inactive
COC(=O)C(C)O (configuration not stated),Potency,[1],inactive
same,Potency,[8],inactive
same,outcome,[2],inactive
same,outcome,[3],inactive
same,outcome,[4],inactive
same,outcome,[5],inactive
same,outcome,[6],inactive
same,Potency,[7],inactive
C=Cc1ccccc1,Potency,[1],inactive
same,Potency,[8],inactive
same,outcome,[2],inactive
same,outcome,[3],inactive
same,outcome,[4],inactive
same,outcome,[5],inactive
same,outcome,[6],inactive
same,Potency,[7],inactive
CC(C)O,Potency,[8],inactive
same,outcome,[2],inactive
same,outcome,[3],inactive
same,outcome,[4],inactive
same,outcome,[5],inactive
same,Potency,[9],65.6 µM (active)
O=C1N(c2ccccc2)c2ccccc2C1(Cc1ccncc1)Cc1ccncc1,Potency,[1],inactive
same,Potency,[8],inactive
same,outcome,[2],inactive
same,outcome,[3],inactive
same,outcome,[4],inactive
same,outcome,[5],inactive
same,Potency,[9],inactive
same,Potency,[7],inactive
CC(C)Nc1nc(N)nc(Cl)n1,Potency,[1],inactive
same,Potency,[8],inactive
same,outcome,[2],inactive
same,outcome,[3],inactive
same,outcome,[4],inactive
same,outcome,[5],inactive
same,outcome,[6],inactive
same,Potency,[7],inactive
Cc1ccc([N+](=O)[O-])cc1Cl,Potency,[8],inactive
same,outcome,[2],inactive
same,outcome,[3],inactive
same,outcome,[4],inactive
same,outcome,[5],inactive
same,Potency,[10],inactive
same,outcome,[6],inactive
same,Potency,[7],inactive
NC(Cc1ccc(F)cc1)C(=O)O (configuration not stated),"activity change, negative = cytotoxicity",[1],0.52% [at 5.95 µM]
same,"viability change, negative = cytotoxic",[8],2.79% [at 6.95 µM]
same,activation,[2],-1.04% [at 6.95 µM]
same,"activity, negative = cytotoxic",[3],-7.23% [at 6.95 µM]
same,activation,[4],-3.08% [at 6.95 µM]
same,"activity change, negative = cytotoxicity",[5],0.188% [at 6.95 µM]
same,"activity change, negative = inhibition",[9],-13.5% [at 8.39 µM]
same,"viability change, negative = cytotoxic",[6],-5.13% [at 6.97 µM]
CCOC(=O)COc1ccc2c(c1)CC(NCC(O)c1cccc(Cl)c1)CC2 (configuration not stated),Potency,[1],inactive
same,outcome,[2],inactive
same,outcome,[3],inactive
same,outcome,[4],inactive
same,outcome,[5],inactive
same,Potency,[9],inactive
COC(=O)/C=C(/C)N,Potency,[1],inactive
same,Potency,[8],inactive
same,outcome,[2],inactive
same,outcome,[3],inactive
same,outcome,[4],inactive
same,outcome,[5],inactive
same,outcome,[6],inactive
same,Potency,[7],inactive
CC(C)NC[C@@H](O)COc1cccc2ccccc12,Potency,[1],inactive
same,Potency,[8],inactive
same,outcome,[2],inactive
same,outcome,[3],inactive
same,outcome,[4],inactive
same,outcome,[5],inactive
same,Potency,[9],inactive
same,outcome,[6],inactive
O=C(C(Cl)Cl)N1CCOC12CCCCC2,Potency,[1],inactive
same,Potency,[8],inactive
same,outcome,[2],inactive
same,outcome,[3],inactive
same,outcome,[4],inactive
same,outcome,[5],inactive
same,outcome,[6],inactive
same,Potency,[7],inactive
C=CC(C)(O)CC/C=C(\C)CCC=C(C)C (configuration not stated),Potency,[1],inactive
same,outcome,[2],inactive
same,outcome,[4],inactive
same,outcome,[5],inactive
same,Potency,[10],inactive
same,Potency,[9],inactive
same,outcome,[6],inactive
CCC/C=C/CO,Potency,[1],inactive
same,Potency,[8],inactive
same,outcome,[4],inactive
same,outcome,[5],inactive
same,Potency,[10],inactive
same,Potency,[7],inactive
COc1cc(N)c(Cl)cc1C(=O)NC1CCN(Cc2ccccc2)CC1,Potency,[1],inactive
same,Potency,[8],inactive
same,outcome,[2],inactive
same,outcome,[4],inactive
same,outcome,[5],inactive
same,Potency,[10],inactive
same,outcome,[6],inactive
same,Potency,[7],inactive
O=C1CCCCC1C1CCCCC1 (configuration not stated),Potency,[1],inactive
same,Potency,[8],inactive
same,outcome,[2],inactive
same,outcome,[4],inactive
same,outcome,[5],inactive
same,Potency,[10],inactive
same,Potency,[9],inactive
same,Potency,[7],inactive
N#Cc1ccc(C(c2ccc(C#N)cc2)n2cncn2)cc1,Potency,[1],inactive
same,Potency,[8],inactive
same,outcome,[2],inactive
same,outcome,[4],inactive
same,outcome,[5],inactive
same,Potency,[10],inactive
same,outcome,[6],inactive
same,Potency,[7],inactive
CCc1cc(Cl)c(OC)c(C(=O)NC[C@@H]2CCCN2CC)c1O,Potency,[1],inactive
same,Potency,[8],inactive
same,outcome,[2],inactive
same,outcome,[4],inactive
same,outcome,[5],inactive
same,Potency,[10],inactive
same,Potency,[9],inactive
same,outcome,[6],inactive
NC(=O)NS(=O)(=O)c1ccc(Cl)cc1,Potency,[1],inactive
same,Potency,[8],inactive
same,outcome,[2],inactive
same,outcome,[4],inactive
same,outcome,[5],inactive
same,Potency,[10],inactive
same,outcome,[6],inactive
same,Potency,[7],inactive
COC(=O)N[C@H](C(=O)N[C@@H](Cc1ccccc1)[C@@H](O)CN(Cc1ccc(-c2ccccn2)cc1)NC(=O)[C@@H](NC(=O)OC)C(C)(C)C)C(C)(C)C,Potency,[1],inactive
same,Potency,[8],inactive
same,outcome,[2],inactive
same,outcome,[4],inactive
same,outcome,[5],inactive
same,Potency,[10],inactive
same,outcome,[6],inactive
same,Potency,[7],inactive
OCc1ccccc1O,Potency,[1],inactive
same,Potency,[8],inactive
same,outcome,[2],inactive
same,outcome,[4],inactive
same,outcome,[5],inactive
same,Potency,[10],inactive
same,outcome,[6],inactive
same,Potency,[7],inactive
O=C1CCCc2ccccc21,Potency,[1],inactive
same,Potency,[8],inactive
same,outcome,[2],inactive
same,outcome,[4],inactive
same,outcome,[5],inactive
same,Potency,[10],inactive
same,outcome,[6],inactive
same,Potency,[7],inactive
